Data from PubChem BioAssay AID1117282 (The Scripps Research Institute Molecular Screening Center, 2014).
Some of the results follow. Active and inactive are the calls of the source.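 The calls were made as follows: active = mean inhibition across replicates above a set limit taken from the earlier primary screen (cut at about 11% in these data); inactive = the rest.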

molecular target: RNA-editing ligase 1, mitochondrial (Trypanosoma brucei brucei) (UniProt P86926); assay: TbREL1 RNA ligase inhibitors, confirmation, biochemical, FRET fluorescence, triplicate (AID 1117282); details: TbREL1 RNA ligation, at 9.66 µM, hits give high values;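 also: 0% = REL1 with substrate and DMSO and 100% = REL1 plus control inhibitor NSC42067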
Sequence (P86926 whole entry, looked up): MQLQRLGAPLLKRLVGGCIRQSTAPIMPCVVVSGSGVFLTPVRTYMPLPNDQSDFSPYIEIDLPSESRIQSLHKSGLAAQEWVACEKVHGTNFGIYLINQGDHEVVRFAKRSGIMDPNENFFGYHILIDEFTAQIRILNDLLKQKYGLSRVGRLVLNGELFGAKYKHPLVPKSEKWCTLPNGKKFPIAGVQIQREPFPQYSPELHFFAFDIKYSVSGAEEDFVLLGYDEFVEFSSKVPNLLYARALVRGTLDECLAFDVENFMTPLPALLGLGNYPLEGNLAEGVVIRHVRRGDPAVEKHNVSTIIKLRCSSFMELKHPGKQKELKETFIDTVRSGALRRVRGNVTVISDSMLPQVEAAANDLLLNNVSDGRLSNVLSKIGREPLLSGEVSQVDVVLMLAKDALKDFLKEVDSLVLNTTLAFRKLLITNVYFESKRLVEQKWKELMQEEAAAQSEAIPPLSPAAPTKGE

Structure (SMILES) | inhibition
CN1CCN(c2cc(N3CCNCC3)ccc2[N+](=O)[O-])CC1 | 9.79% (inactive)
O=c1[nH]c2ccccc2n1C1CCN(C(c2ccccc2)c2nnnn2Cc2ccccc2)CC1 (stereo not drawn) | 1.44% (inactive)
CC1CCCCN1Cc1cccnc1 (stereo not drawn) | 5.17% (inactive)
